Reference: PubChem BioAssay AID624255 (Broad Institute, 2012)
Several values for one entry are separate records, joined by “and”; a condition that tells them apart may be missing. Equal values may be shown once. About 4,600 (6%) of roughly 77,000 compounds were called active. About 1% were inconclusive and are not listed.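 How the source made its calls: active means mean inhibition above about 93%, with at least 55% of replicates each passing it (limit read from the data, passing the limit was not always enough); inconclusive means only one of those two conditions holds; inactive means neither condition holds.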 Many of the other results were omitted from the sample, so actives are more common in it than they were.

experiment: growth inhibition of T. cruzi in host fibroblasts – cell-based, beta-gal Tulahuen parasites, NIH3T3 host, luminescence, primary screen (AID 624255); conditions: T. cruzi beta-gal in NIH3T3, GalScreen luminescence, 90 h; at 8.34 µM; active compounds read high

Row | SMILES | inhibition
1 | C[C@H](O)C#Cc1ccc([C@@H]2[C@@H](CO)N3CCCCN(C(=O)c4ccncc4)C[C@@H]23)cc1 | 15.2% (inactive)
2 | O=C(CN1CCOCC1)N1CCCCN2[C@H](CO)[C@H](c3ccc(Br)cc3)[C@H]2C1 | 36% (inactive)
3 | CCCC#Cc1cnc2c(c1)C(=O)N([C@H](C)CO)C[C@H](C)[C@@H](CN(C)Cc1ccccc1)O2 | 18.3% (inactive)
4 | O=C(C[C@@H]1CC[C@H]2[C@@H](COC[C@H](O)CN2S(=O)(=O)c2ccc(F)cc2)O1)N[C@H]1CCN(Cc2ccccc2)C1 | 67.7% (inactive)
5 | COc1cccc(S(=O)(=O)N2CCCCN3[C@H](C2)[C@H](c2ccc(C#CC(C)C)cc2)[C@@H]3CO)c1 | 118% (active)
6 | CCC(=O)N1C[C@H](C)[C@H](OC)CN(C)C(=O)c2ccc(NC(=O)Nc3cccc(F)c3)cc2OC[C@@H]1C | 24.9% (inactive)
7 | COc1cccc(C(=O)Nc2ccc3c(c2)C(=O)N(C)C[C@@H](OC)[C@H](C)CN(C(=O)C2CCOCC2)[C@H](C)CO3)c1 | 9.28% (inactive)
8 | Cc1noc(C)c1NC(=O)Nc1ccc2c(c1)C(=O)N([C@H](C)CO)C[C@@H](C)[C@H](CN(C)C(=O)Nc1cccc3ccccc13)OCCCC[C@@H](C)O2 | 80.3% (inactive)
9 | C[C@@H](O)C#Cc1ccc([C@H]2[C@H](CO)N3CCCCN(C(=O)c4ccc(F)cc4)C[C@@H]23)cc1 | -25.9% (inactive)
10 | CNC(=O)C[C@H]1CC[C@@H]2[C@@H](COc3ccc(NC(=O)c4ccc(F)c(F)c4)cc3C(=O)N2C)O1 | -6.57% (inactive)
11 | CCCC#Cc1ccc2c(c1)O[C@H](CN(C)C(=O)C1CCCCC1)[C@H](C)CN([C@H](C)CO)S2(=O)=O | 68.4% (inactive)
12 | O=C(Nc1ccccc1F)N1C[C@@H]2[C@H](c3ccccc31)[C@@H](CO)N2C(=O)Nc1ccccc1 | 8.53% (inactive)
13 | O=C(Nc1ccc(F)cc1)N[C@@H]1CC[C@H](CC(=O)N2CCCCC2)O[C@H]1CO | -3.48% (inactive)
14 | CCc1cnc(N2[C@H](C#N)[C@H](c3ccc(C4=CCCC4)cc3)[C@@H]2CO)s1 | 101% (active)
15 | C[C@@H]1CN([C@H](C)CO)C(=O)c2cc(/C=C/c3ccccc3)cnc2O[C@@H]1CN(C)Cc1ccncc1 | 96.3% (active)
16 | CCCC(=O)Nc1ccc2c(c1)OC[C@@H](C)N(CC1CCOCC1)C[C@H](C)[C@H](OC)CN(C)C2=O | 7.69% (inactive)
17 | C[C@@H]1CN([C@@H](C)CO)C(=O)c2cc(C#CC3CCCCC3)cnc2O[C@@H]1CN(C)Cc1cncnc1 | 53.7% (inactive)
18 | COC(=O)C[C@H]1C[C@@H]2c3cc(NC(=O)Nc4ccccc4)ccc3O[C@@H]2[C@@H](CO)O1 | 57.1% (inactive)
19 | C[C@@H]1CCCCO[C@H](CN(C)C(=O)Nc2cccc3ccccc23)[C@H](C)CN([C@H](C)CO)C(=O)c2cc(NS(=O)(=O)c3cccs3)ccc2O1 | 115% (active)

Row | SMILES | inhibition
20 | C[C@H](CO)N1C[C@H](C)[C@H](CN(C)Cc2ccc(Cl)c(Cl)c2)OCCCC[C@H](C)Oc2ccc(NC(=O)NC3CCCCC3)cc2C1=O | 86.3% (inactive)
21 | C[C@@H]1CN([C@H](C)CO)S(=O)(=O)c2ccc(C#CC3CCCCC3)cc2O[C@H]1CN(C)C(=O)Cc1ccncc1 | 92.8% (inactive) and 91.8% (inactive)
22 | C[C@H](CO)N1C[C@H](C)[C@@H](CN(C)C(=O)Nc2cc(F)ccc2F)Oc2cc(C#CC3CC3)ccc2S1(=O)=O | 114% (active)
23 | C[C@@H]1CCCCO[C@H](CN(C)C(=O)Nc2ccc(C(F)(F)F)cc2)[C@@H](C)CN([C@@H](C)CO)C(=O)c2cc(NC(=O)Nc3cccc4ccccc34)ccc2O1 | 87.4% (inactive)
24 | CCCC#Cc1ccc2c(c1)O[C@@H](CN(C)C(=O)c1ccccc1F)[C@H](C)CN([C@H](C)CO)S2(=O)=O | 97.6% (active)
25 | COc1ccc(NC(=O)Nc2ccc3c(c2)C(=O)N([C@@H](C)CO)C[C@@H](C)[C@H](CN(C)C(=O)NC(C)C)OCCCC[C@H](C)O3)cc1 | 19.2% (inactive)
26 | O=C(Nc1ccc(Cl)cc1)N1C[C@@H]2[C@H](c3ccccc31)[C@@H](CO)N2C(=O)c1cccnc1 | -10.9% (inactive)
27 | CC(C)NC(=O)N1CCCCN2[C@@H](CO)[C@@H](c3ccc(C#Cc4ccccc4)cc3)[C@@H]2C1 | 80.4% (inactive)
28 | COc1ccccc1NC(=O)N1C[C@H](O)COC[C@H]2O[C@H](CC(=O)NCCc3ccccc3)CC[C@@H]21 | -5.34% (inactive)
29 | C[C@@H](NC(=O)C[C@@H]1CC[C@@H]2[C@H](COC[C@@H](O)CN2C(=O)Nc2cccc(F)c2)O1)c1ccccc1 | 21.9% (inactive)
30 | C[C@@H]1CN([C@@H](C)CO)C(=O)c2cc(-c3cncnc3)cnc2O[C@@H]1CN(C)C(=O)c1ccccc1F | 92.3% (inactive)
31 | Cc1ccccc1S(=O)(=O)N[C@@H]1CC[C@@H](CCNS(=O)(=O)c2cccc(F)c2)O[C@H]1CO | 22% (inactive)
32 | O=C(c1cccnc1)N1C[C@H]2[C@@H](c3ccccc31)[C@H](CO)N2C(=O)C1CC1 | 32.1% (inactive)
33 | C[C@@H]1CCCCO[C@H](CN(C)Cc2ccc(C(F)(F)F)cc2)[C@H](C)CN([C@H](C)CO)C(=O)c2cc(NC(=O)Nc3ccc(F)cc3)ccc2O1 | 103% (active)
34 | Cc1ccc(S(=O)(=O)N[C@H]2CC[C@@H](CC(=O)NCc3ccc(Cl)c(Cl)c3)O[C@H]2CO)cc1 | 64.8% (inactive)
35 | CCC(=O)N1[C@@H](CO)[C@@H]2c3ccccc3N(C(=O)c3ccccc3F)C[C@@H]21 | 6.74% (inactive)
36 | CCCN(C)C[C@@H]1Oc2cc(C#CCc3ccccc3)ccc2S(=O)(=O)N([C@H](C)CO)C[C@@H]1C | 80.1% (inactive)
37 | Cc1cccc(S(=O)(=O)N2CCCCN3[C@@H](CO)[C@H](c4ccc(-c5cccnc5)cc4)[C@@H]3C2)c1 | 12.6% (inactive)
38 | CO[C@H]1CN(C)C(=O)c2cc(NC(=O)C3CCCCC3)ccc2OC[C@H](C)N(C(=O)c2ccccc2)C[C@H]1C | 7.09% (inactive)
